Our source for the binding signal values is publication PMC8384837, “Expanding the binding specificity for RNA recognition by a PUF domain”.

Experiment in all cases: yeast three-hybrid, YBZ-1, SC-Leu-His + 0.5 mM 3-AT, 4 days
Holding throughout (conditions): tags: N-Gal4 AD-HA kept; label: inside an RPR1-promoter hybrid RNA with tandem MS2 sites; ssRNA

In one assay the target is PUM1 PUF domain R7-RGF (Homo sapiens, UniProt Q14671 828-1176, S1079R;N1080G;E1083F). An outline of the steps: (§1)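 Pumilio-1 PUF domain libraries, randomized at the three base-contacting residues of each repeat, were co-expressed with matching RNA elements from a centromeric plasmid in strain YBZ-1, which carries a LexA–MS2 coat fusion and a HIS3 reporter. Transformants grew for four days on SC-Leu (input) or on SC-Leu-His + 0.5 mM 3-AT (selection), and the repeat regions were PCR-amplified and Illumina-sequenced. The interaction score is the log change in variant frequency from input to selection. That logarithm is base 2, with a pseudocount of 1 where a variant was absent.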

A further assay addresses PUM1 PUF domain R5-FRW (Homo sapiens, UniProt Q14671 828-1176, C1007F;Q1011W). The gist of the method: as §1
For a further assay, the target named is PUM1 PUF domain R4-DRC (Homo sapiens, UniProt Q14671 828-1176, N971D;H972R;Q975C). An outline of the steps:
as §1

Another assay concerns the target T1, PUM1 PUF domain R6-VFI (Homo sapiens, UniProt Q14671 828-1176, N1043V;Y1044F;Q1047I).
T1 sequence: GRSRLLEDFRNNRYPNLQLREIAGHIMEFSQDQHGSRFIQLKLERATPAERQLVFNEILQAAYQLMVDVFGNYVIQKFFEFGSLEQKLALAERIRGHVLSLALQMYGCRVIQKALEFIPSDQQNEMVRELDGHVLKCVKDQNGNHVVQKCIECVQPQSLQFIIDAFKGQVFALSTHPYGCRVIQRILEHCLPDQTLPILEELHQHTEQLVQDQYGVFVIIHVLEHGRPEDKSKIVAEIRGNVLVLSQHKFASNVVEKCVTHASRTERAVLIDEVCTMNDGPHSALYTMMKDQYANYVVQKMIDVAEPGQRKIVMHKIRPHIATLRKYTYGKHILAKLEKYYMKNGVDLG
The gist of the method: as §1

The target of a further assay is PUM1 PUF domain R4-WAA (Homo sapiens, UniProt Q14671 828-1176, N971W;H972A;Q975A). An outline of the steps: as §1
The target of the next assay is PUM1 PUF domain R3-MSR (Homo sapiens, UniProt Q14671 828-1176, C935M;R936S;Q939R). An outline of the steps: as §1
The target of another assay is PUM1 PUF domain R4-MHW (Homo sapiens, UniProt Q14671 828-1176, N971M;Q975W). An outline of the steps:
as §1

For the next assay, the target named is PUM1 PUF domain R5-FHK (Homo sapiens, UniProt Q14671 828-1176, C1007F;R1008H;Q1011K). The gist of the method: as §1
In a further assay the target is PUM1 PUF domain R5-KHH (Homo sapiens, UniProt Q14671 828-1176, C1007K;R1008H;Q1011H). An outline of the steps: as §1
In a further assay the target is PUM1 PUF domain R3-LSC (Homo sapiens, UniProt Q14671 828-1176, C935L;R936S;Q939C). The gist of the method: as §1

Take “GGCUAGAACUAGUGGAUCCCCCGGCGCCCGGCGGCUCGAGCCCGGGUAAGUUUAAAUAGUCUGCAUGCCGCCGGGCGCCAUGCCUGCAGGUCGACUCUAGAAAACAUG”: the binding signal in the assay with PUM1 PUF domain R7-RGF is 3.87 log2 enrichment (interaction score). “GGCUAGAACUAGUGGAUCCCCCGGCGCCCGGCGGCUCGAGCCCGGGUAAGUGUCAAUAGUCUGCAUGCCGCCGGGCGCCAUGCCUGCAGGUCGACUCUAGAAAACAUG”: the binding signal with PUM1 PUF domain R5-FRW was 3.47 log2 enrichment (interaction score). Turning to “GGCUAGAACUAGUGGAUCCCCCGGCGCCCGGCGGCUCGAGCCCGGGUAAGUGUAAAUAGUCUGCAUGCCGCCGGGCGCCAUGCCUGCAGGUCGACUCUAGAAAACAUG”, the binding signal is 1.07 log2 enrichment (interaction score) in the assay with PUM1 PUF domain R5-FRW, 5.15 log2 enrichment (interaction score) in the assay with PUM1 PUF domain R4-DRC, 3.71 log2 enrichment (interaction score) in the assay with PUM1 PUF domain R6-VFI and 1.39 log2 enrichment (interaction score) with PUM1 PUF domain R4-WAA.

Turning to “GGCUAGAACUAGUGGAUCCCCCGGCGCCCGGCGGCUCGAGCCCGGGUAAGUGUAAGUAGUCUGCAUGCCGCCGGGCGCCAUGCCUGCAGGUCGACUCUAGAAAACAUG”, the binding signal in the assay with PUM1 PUF domain R3-MSR was 3.44 log2 enrichment (interaction score). As for “GGCUAGAACUAGUGGAUCCCCCGGCGCCCGGCGGCUCGAGCCCGGGUAAGUGUAUAUAGUCUGCAUGCCGCCGGGCGCCAUGCCUGCAGGUCGACUCUAGAAAACAUG”, the binding signal in the assay with PUM1 PUF domain R4-MHW is 3.93 log2 enrichment (interaction score); with PUM1 PUF domain R4-WAA it was 4.4 log2 enrichment (interaction score). Regarding “GGCUAGAACUAGUGGAUCCCCCGGCGCCCGGCGGCUCGAGCCCGGGUAAGUGUGAAUAGUCUGCAUGCCGCCGGGCGCCAUGCCUGCAGGUCGACUCUAGAAAACAUG”, the binding signal was 3.51 log2 enrichment (interaction score) with PUM1 PUF domain R5-FHK and 2.08 log2 enrichment (interaction score) with PUM1 PUF domain R5-KHH.

As to “GGCUAGAACUAGUGGAUCCCCCGGCGCCCGGCGGCUCGAGCCCGGGUAAGUGUAAUUAGUCUGCAUGCCGCCGGGCGCCAUGCCUGCAGGUCGACUCUAGAAAACAUG”, the binding signal in the assay with PUM1 PUF domain R3-LSC is 2.84 log2 enrichment (interaction score); with PUM1 PUF domain R3-MSR, 2.82 log2 enrichment (interaction score). In the case of “GGCUAGAACUAGUGGAUCCCCCGGCGCCCGGCGGCUCGAGCCCGGGUAAGUGUUAAUAGUCUGCAUGCCGCCGGGCGCCAUGCCUGCAGGUCGACUCUAGAAAACAUG”, the results for the binding signal with PUM1 PUF domain R5-FRW and with PUM1 PUF domain R5-FHK were 3.35 log2 enrichment (interaction score) and 4.76 log2 enrichment (interaction score), respectively.
